Results filed as inconclusive are left out. Activity calls are given as the source filed them. The calls were made as follows: active = hit-call score of the fitted dose curve at least 0.9, where 1 is the maximum; inconclusive = response in the unintended direction; inactive = score below 0.9.

This test can be described thus: ACEA_ER_AUC_viability: ACEA Biosciences xCELLigence Real-Time Cell Analysis on Estrogen Receptor Agonism for Viability (AID 2283782).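 Also: hit means loss of impedance signal meaning reduced cell growth or viability.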 In short, it runs like this:
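Continuous-exposure impedance cell analysis uses T-47D cells in charcoal-stripped serum, eight 1:4 dilutions topping at 100 uM final, biological duplicate. Area under the growth curve at 80 h is fitted against DMSO baseline.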
Broadly, the AC50 is the concentration giving half of the maximal activity seen. In the case of `O=S(=O)(O)CCCN1CCOCC1`, the AC50 is 36.6 µM (active).
Turning to `CCO[Si](CC)(OCC)OCC`, the compound was classed as inactive.
As to `Cc1cc(N)n(-c2ccccc2)n1`, the compound was called inactive.
Turning to `CC(O)CN` (stereo unspecified), the outcome was inactive.
Take `CC1=CC[C@@H](C(C)(C)O)CC1`: the outcome was inactive.
For `C=C(C)CCCC(C)CCO` (stereo unspecified), the AC50 was 50 µM (active).
Regarding `CCCCCCC(O)CCOC(C)=O` (stereo unspecified), the call was inactive.
On to `c1ccc(OCCOc2ccccc2)cc1`, for which the outcome was inactive.
In the case of `CC(=O)c1cccnc1`, the outcome was inactive.
For the compound `O=C(OCc1ccccc1)c1ccccc1O`, the AC50 is 94.3 µM (active).
On the same count and under the same terms, in the case of `CCCCCCCCCCO[C@@H]1O[C@H](CO)[C@@H](O)[C@H](O)[C@H]1O` it was 80.3 µM (active).
Turning to `c1ccc2c(c1)-c1ccc3ccc4cccc5cc-2c1c3c45`, the result was inactive.
Still for that read-out and setting: in the case of `NC(N)=NC(N)=NCCc1ccccc1` it was “inactive”.
Regarding `CC1=CC(C)C(C=O)C(C)C1` (stereo unspecified) (tested in a mixture with another compound), the AC50 is 50 µM (active).
As for `C=CCS(=O)(=O)O`, the result was inactive.
With `NNC(=O)OCc1ccccc1`, the compound was classed as inactive.
`CCCCCCCCOC(=O)c1ccc(O)cc1`: the AC50 is 24.7 µM (active).
`CCC(C)(C)c1cc(O)c(C(C)(C)CC)cc1O`: the AC50 was 72.7 µM (active).
As for `CN1CCc2cccc3c2[C@H]1Cc1ccc(O)c(O)c1-3`, the AC50 is 7.27 µM (active).
Consider `OCCCO`, for which the call was inactive.
As to `COc1ccc(C(C)=O)cc1`, the result was inactive.
Take `O=S(=O)(O)c1cc(O)c(O)c(S(=O)(=O)O)c1`: the compound was classed as inactive.
As to `CCCc1ccc(N)cc1`, the call was inactive.
For the compound `CCOC(=O)COC(=O)c1ccccc1C(=O)OCC`, the compound was classed as inactive.
With `O=C(O)c1ccc(C(=O)O)c(C(=O)O)c1`, the call was inactive.
On the same count and under the same terms, in the case of `OCCN1CCOCC1` it was “inactive”.
On to `CC(=O)c1ccc(C)cc1`, for which the outcome was inactive.
On to `CC(C)OB(OC(C)C)OC(C)C`, for which the compound was classed as inactive.
Same read-out and setting: in the case of `CC(C)C(=O)c1ccccc1` it was “inactive”.
As for `CC(=O)C1=C(C)[C@@H]2C[C@@]3(C1)[C@H](C)CC[C@H]3C2(C)C`, the AC50 was 88.1 µM (active).
Take `C=C1CC/C=C(\C)CC[C@@H]2[C@@H]1CC2(C)C`: the result was inactive.
Turning to `CC1=CC(O)CC(C)(C)C1` (stereo unspecified), the AC50 is 71.8 µM (active).
As for `CCOC(=O)CC1(C)OCC(C)O1` (stereo unspecified), the compound was called inactive.
Take `CCc1cccc(O)c1`: the call was inactive.
For `CCCCCCCCCCCCOC(C)=O`, the call was inactive.
Regarding `CCCCOC(=O)C(C)OC(=O)CCC` (stereo unspecified), the call was inactive.

The values are drawn from PubChem BioAssay (EPA / NIEHS).
